Reference: PubChem BioAssay

Test: probe aWnt5a binding to arrayed compounds – biochemical, biotinylated probe, 635/667 nm fluorescence, primary screen (AID 1113);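 also: score merges 667 nm fluorescence intensity with signal-to-noise per printed feature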
Conditions: small-molecule microarray, higher = more signal

SMILES	composite z-score
CC(CO)N1C(=O)[C@@H]2C3C(=O)OCCC/C=C\[C@H]3OC23C=CCN(C(C)(C)C)C(=O)[C@@H]13 (stereo not given in full)	-0.192
CN1C(=O)C2C=CC(C(O)c3ccccc3)N(N(c3ccccc3)c3ccccc3)C2C1=O (stereo not given)	0.0181
C=CCOC(=O)[C@H]1[C@@H]2C(=O)O[C@@H](c3ccccc3)[C@@H](c3ccccc3)N2[C@@H](c2ccc(OCCOC(=O)[C@@H]3C[C@@H]4C(=O)N[C@@H](CCCCNC(C)=O)C(=O)N4[C@@H]3c3ccc(O)cc3)cc2)[C@]12C(=O)Nc1ccccc12	-0.0704
C[C@H]1C2[C@H](Cc3ccccc3)NC(=O)[C@]23C(=O)N[C@H](Cc2ccccc2)C(=O)N2CCC[C@H]2C(=O)NC/C=C\C/C=C/C3[C@@H]2O[C@]12C (stereo not given in full)	-0.0165
CC(C)C(O)C1C=CC2C(=O)NC(=O)C2N1Nc1ccc(Cl)cc1Cl (stereo not given)	-0.0944
COC(=O)C(CC#Cc1ccc2c(c1)[C@]1(C(=O)N2)[C@H](C(=O)Nc2nc3ccccc3s2)[C@H]2C(=O)O[C@H](c3ccccc3)[C@H](c3ccccc3)N2[C@@H]1c1ccc(O)cc1)C(=O)OC	0.027
CC(C)C(O)C1C=CC2C(=O)N(c3ccccc3)C(=O)C2N1Nc1ccc([N+](=O)[O-])cc1 (stereo not given)	0.261
CC(C)C[C@@H]1NC(=O)[C@@H]2C[C@H](C(=O)NCc3ccc(F)cc3)[C@H](c3cccc(OCCO)c3)N2C1=O	-0.31
CCCC[C@H]1OB(O)C[C@H]2C1=C(COC)C[C@H]1C(=O)N(C)C(=O)[C@H]12	-0.152
COCCOC(=O)N1C(=O)[C@@]2(c3cc(C#Cc4ccc(OC)cc4)ccc31)[C@H](c1ccccc1OCCO)N1[C@H](c3ccccc3)[C@H](c3ccccc3)OC(=O)[C@H]1[C@@H]2C(=O)NC[C@H](O)c1ccccc1	-0.0445
CCOC(=O)C[C@H]1[C@H](OC(=O)c2ccc(C(=O)c3ccccc3)cc2)[C@@H](NC(=O)c2ccccc2)c2cc(OCCCO)ccc2N1C(=O)c1ccc2ccccc2n1	-0.0614
O=C(c1ccccc1)N1C(=O)[C@@]2(Cc3ccccc31)N=C(c1ccc(OCCCO)cc1)O[C@H]2c1ccccc1	0.0919
Cc1ccc(N2C(=O)c3ccccc3[C@@H](C(=O)NC3CC3)[C@@H]2c2ccc(CO)cc2)nc1	-0.268
[N-]=[N+]=Nc1ccccc1[C@@H]1OC(c2ccc(OCCCO)cc2)=N[C@]1(CCS(=O)(=O)c1ccccc1)C(N)=O	0.29
COC(=O)C(CC#Cc1ccc2c(c1)[C@]1(C(=O)N2)[C@H](C(=O)Nc2nc3ccccc3s2)[C@H]2C(=O)O[C@H](c3ccccc3)[C@H](c3ccccc3)N2[C@@H]1c1ccccc1OCCO)C(=O)OC	-0.0346
CCOC(=O)C[C@H]1[C@H](OC(=O)c2ccc(C(=O)c3ccccc3)cc2)[C@@H](NC(=O)CC(C)C)c2cc(OCCCO)ccc2N1C(=O)c1ccc2ccccc2n1	-0.0704
C=CC[C@]1(C(=O)NCc2ccccc2)N=C(c2ccc(OCCCO)cc2)O[C@H]1c1ccccc1N=[N+]=[N-]	0.0108
OCCCC1=CC(c2cccs2)N(Cc2cc3c(cc2Br)OCO3)CC1 (stereo not given)	-0.137

SMILES	composite z-score
COc1ccc(C#Cc2ccc3c(c2)[C@]2(C(=O)N3)[C@H](C(=O)Nc3nc4ccccc4s3)[C@H]3C(=O)O[C@H](c4ccccc4)[C@H](c4ccccc4)N3[C@@H]2c2ccc(O)cc2)cc1	0.383
NC(=O)[C@@H]1[C@H]2C(=O)O[C@H](c3ccccc3)[C@H](c3ccccc3)N2[C@H](c2ccc(O)cc2)[C@@]12C(=O)Nc1ccccc12	-0.127
CCCCC(CC)C(O)C1C=CC2C(=O)N(Cc3ccccc3)C(=O)C2N1n1cnnc1 (stereo not given)	-0.124
O=C1O[C@H](c2ccccc2)[C@H](c2ccccc2)N2[C@H]1[C@@H](C(=O)N1CCCCCCC1)[C@]1(C(=O)Nc3ccc(C#CCCO)cc31)[C@H]2c1ccccc1OCCO	1.69
C=CCNC(=O)[C@H]1[C@@H]2C(=O)O[C@@H](c3ccccc3)[C@@H](c3ccccc3)N2[C@@H](c2ccccc2OCCO)[C@]12C(=O)Nc1ccc(C#CCCO)cc12	0.0357
COc1ccc(C#Cc2ccc3c(c2)[C@]2(C(=O)N3)[C@H](c3ccccc3OCCO)N3[C@H](c4ccccc4)[C@H](c4ccccc4)OC(=O)[C@H]3[C@@H]2C(=O)Nc2nc3ccccc3s2)cc1	-0.128
CN1C(=O)C2C=CC(C(O)C3CC=CCC3)N(N(c3ccccc3)c3ccccc3)C2C1=O (stereo not given)	0.027
O=C1O[C@@H](c2ccccc2)[C@@H](c2ccccc2)N2[C@@H](c3ccccc3OCCO)[C@]3(C(=O)Nc4ccccc43)[C@@H](C(=O)Nc3nc4ccccc4s3)[C@H]12	-0.0621
O=C1NC(=O)C2C1C=CC(C(O)c1cc(C(F)(F)F)cc(C(F)(F)F)c1)N2Nc1ccccn1 (stereo not given)	-0.0165
O=C(N1CCCCC1)[C@]1(Cc2ccccc2)N=C(c2ccc(OCCCO)cc2)O[C@@H]1c1ccccc1	0.0744
CC(C)c1ccc(NN2C(C(O)c3ccc(B(O)O)cc3)C=CC3C(=O)N(c4ccccc4)C(=O)C32)cc1 (stereo not given)	0.0324
NC(=O)NCC#Cc1ccc2c(c1)[C@]1(C(=O)N2)[C@H](c2ccc(O)cc2)N2[C@H](c3ccccc3)[C@H](c3ccccc3)OC(=O)[C@H]2[C@@H]1C(=O)O	-0.185
Cc1ccccc1C(O)C1C=CC2C(=O)N(c3ccccc3)C(=O)C2N1Nc1ccc(C(C)C)cc1 (stereo not given)	-0.0721
COc1ccc(CCNC(=O)[C@@H]2c3ccccc3C(=O)N(Cc3ccccc3Cl)[C@H]2c2ccc(CO)cc2)cc1	-0.152
O=C(NC1CC1)[C@@H]1c2ccccc2C(=O)N(Cc2ccccc2Cl)[C@H]1c1ccc(CO)cc1	-0.0765
Cc1nc2cc(Br)ccc2c(=O)o1	-0.198
CCN(CC)c1ccc(N2CC=CC34O[C@@H]5C=CCCOC(=O)C5[C@H]3C(=O)N(CCCCCCO)[C@@H]4C2=O)cc1 (stereo not given in full)	-0.096
